Shown are actives, neighbours in structure and some others; about 12% of the full set was active somewhere.
Sfp inh = qHTS Assay for Inhibitors of Bacillus subtilis Sfp phosphopantetheinyl transferase (PPTase) | 4'-phosphopantetheinyl transferase ffp (Bacillus subtilis), Q9F4F7 | Biochemical Sfp PPTase activity, qHTS | Potency, µM, most hits filed as inhibitors | 3.5% of 310,000 active | AID 1490, 2009;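 note: the enzyme is Sfp with the accession as filed and its product quenches rhodamine fluorescence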
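Compounds were incubated with enzyme (final 15 nM) for 15 min at room temperature before substrate addition started the reaction. Fluorescence at 525 nm excitation, 598 nm emission was recorded immediately and after 30 minutes.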
Gal4-VP16 FLuc = VP16 counterscreen qHTS for inhibitors of ROR gamma transcriptional activity; AID 2546, 2010; 3.5% of 310,000 active; Potency, µM (highest dose often 53.6 µM), usual class: inhibitors; Drosophila S2 Gal4-VP16 UAS-luciferase, luminescence, 20 h;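 note: Gal4-VP16 expression switched on by copper sulfate through the metallothionein promoter; nearly all actives have a fitted effect of over 50% in size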
PLK1 PBD inh = qHTS for Inhibitors of PLK1-PDB (polo-like kinase 1 - polo-box domain): Primary Screen. Serine/threonine-protein kinase PLK1 (Homo sapiens), P53350. Plk1 PBD binding of FITC phosphopeptide, fluorescence polarization. Potency, µM, usual class: inhibitors. 2.8% of 360,000 active; note: series mostly up to about 57 µM; nearly all actives have a fitted effect of over 65% in size
ALDH1A1 inh = qHTS Assay for Inhibitors of Aldehyde Dehydrogenase 1 (ALDH1A1) | Purified ALDH1A1, NADH fluorescence, propionaldehyde substrate | Aldehyde dehydrogenase 1A1 (Homo sapiens), P00352 | 7.3% of 220,000 active | Potency, µM (highest dose often 75.3 µM), most hits filed as inhibitors; active = well fitted inhibition curve with a large enough effect, not every such curve was filed as active; inconclusive = small, poorly fitted or top-dose-only effect, or another doubt; inactive = no such curve, though single readings can be large or run the other way
Target sequence (P00352 whole entry, looked up): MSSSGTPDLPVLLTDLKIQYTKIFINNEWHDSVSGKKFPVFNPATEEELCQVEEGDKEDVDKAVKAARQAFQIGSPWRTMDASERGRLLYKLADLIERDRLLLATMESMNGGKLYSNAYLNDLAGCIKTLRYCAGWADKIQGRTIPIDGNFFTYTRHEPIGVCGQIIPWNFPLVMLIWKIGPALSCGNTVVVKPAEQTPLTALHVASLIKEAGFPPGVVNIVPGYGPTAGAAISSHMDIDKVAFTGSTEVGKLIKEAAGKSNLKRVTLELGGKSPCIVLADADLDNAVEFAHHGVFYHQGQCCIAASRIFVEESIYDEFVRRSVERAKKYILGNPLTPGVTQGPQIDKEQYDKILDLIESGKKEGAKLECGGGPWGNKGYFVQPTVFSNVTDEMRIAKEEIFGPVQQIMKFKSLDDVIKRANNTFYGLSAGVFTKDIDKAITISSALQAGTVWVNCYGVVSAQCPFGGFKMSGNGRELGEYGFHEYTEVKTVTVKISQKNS
RORgamma inh = qHTS for inhibitors of ROR gamma transcriptional activity | Nuclear receptor ROR-gamma (Mus musculus), P51450 | AID 2551, 2010 | Potency, µM (doses to about 53.6 µM), usual class: inhibitors | 5.4% of 310,000 active | Drosophila S2 Gal4-RORgamma UAS-luciferase reporter, 20 h; note: nearly all actives have a fitted effect of over 60% in size
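Stable Schneider cell line, Gal4 DNA-binding domain fused to ROR gamma, UAS-luciferase. Cmpd 1 hr RT → CuSO4 700 uM final → 20 hr RT → luciferase reagent 10 min → luminescence.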
Hits are given with their value; i = inactive; ? = inconclusive; nt = no result shown; [ ] = dose if it differs, or a comment. Unless noted, calls come from the whole dose curve; as a rule, active = well fitted curve in the direction sought with a large enough effect; inconclusive = small, poorly fitted or top-dose-only effect, or another doubt; inactive = no such curve, though single readings can be large; an effect the other way counts as inactive or inconclusive.

SMILES	Sfp inh	Gal4-VP16 FLuc	PLK1 PBD inh	ALDH1A1 inh	RORgamma inh
NC(=O)CCN1CCCCC1	i	i	i	i	i
COCCCN=C(c1ccco1)n1c(=S)nc(-c2ccco2)n(CCCOC)c1=S	11µM	?	19µM	3.5µM	i
COc1ccc(CNC(=O)CS(=O)Cc2nc(-c3ccc(OC)c(OC)c3)oc2C)cc1 (centres undefined)	i	i	i	nt	i
COc1ccc(OC)c(C(=O)CSc2nc3cccnc3n2C)c1	79.4µM	?	i	22.4µM	?
CC(=O)N1CCN(C(C(=O)Nc2c(C)cccc2C)c2cccc(F)c2)CC1 (centres undefined)	nt	nt	i	nt	nt
Cc1ccc(C2CC2C(=O)NNC(=S)Nc2cccc(C)c2)cc1 (centres undefined)	i	i	i	18µM	i
COCC(=O)N1CCC2(CC1)CCN(C(=O)Nc1cccc(F)c1)CC2	i	i	nt	i	i
CC(C)(C)N(CC#CCC(O)(c1ccccc1)c1ccccc1)CCO	40µM	i	i	?	i
Cc1ccc(-c2cc(C(=O)NCc3ccco3)c3ccccc3n2)o1	45µM	i	?	?	i
CCCn1nnnc1-c1ccc(Cl)cc1	i	i	i	?	?
CSc1nc(N2CCOCC2)c2c3c(sc2n1)CCC3	i	i	i	i	i
CC(C)CC(N)c1csc(NC(=O)c2cc(C(C)(C)C)nn2Cc2ccccc2)n1 (centres undefined)	nt	nt	i	nt	nt
O=C1C(NS(=O)(=O)c2ccc(Br)cc2)=C(N2CCCCC2)C(=O)c2ccccc21	i	?	i	nt	i
O=C(/C=C/c1ccccc1)c1ccc(O[C@H]2OC(CO)C(O)C(O)C2O)cc1O (some centres undefined)	i	i	nt	i	?
O=C(C1CCN(C2CCN(CC3CC=CCC3)CC2)CC1)N1CCOCC1 (centres undefined)	i	i	i	i	i
O=C(/C=C/c1cccc([N+](=O)[O-])c1)NCCSCc1c(Cl)cccc1Cl	?	i	i	?	i
Cc1c(NC(=O)CN2CCN(c3ccc(O)cc3)CC2)c(=O)n(-c2ccccc2)n1C	22µM	i	i	?	i
COc1ccccc1-c1nc(-c2ccccn2)no1	i	7.1µM	i	i	2.5µM
CCC(=O)N1CCN(c2nc3ccccc3s2)CC1	i	i	i	i	?
COc1ccc(/C=C/C(=O)NC(=S)Nc2ccccc2)cc1OC	i	?	i	nt	10µM
CCOC(=O)N/N=C/c1ccc(F)cc1	i	i	i	i	i
O=S(=O)(c1cccc(NC(=S)Nc2ccc(Br)cc2Cl)c1)N1CCOCC1	45µM	i	i	?	i
CN(C)NC(=S)Nc1cccc(C(F)(F)F)c1	i	5.62µM	i	i	1µM
CN(C)c1ccc(C(CC(=O)O)NC(=O)c2ccc(Cl)cc2)cc1 (centres undefined)	i	i	i	18µM	i
Cc1ccc(S(=O)(=O)N/N=C2/CC(c3ccccc3)Oc3ccccc32)cc1[N+](=O)[O-] (centres undefined)	i	?	12µM	7.1µM	i
SMILES	Sfp inh	Gal4-VP16 FLuc	PLK1 PBD inh	ALDH1A1 inh	RORgamma inh
O=C(Oc1c(CN2CCOCC2)cc(Cl)c2cccnc12)c1ccccc1Cl	i	3.55µM	i	i	0.708µM
Cc1ccc2oc(=O)c(/C=C(\O)c3sc(C)nc3C)nc2c1	i	?	i	?	?
CCN(CC)CCN(C(=O)c1ccc2c(c1)CCCC2)c1nc2ccc(C)cc2s1	?	i	i	nt	i
COc1ccc(-c2nc(-c3ccccn3)no2)cc1	i	0.32µM	i	i	0.56µM
CCC(=O)NC(/C=C/c1ccccc1)c1cc([N+](=O)[O-])c2cccnc2c1O (centres undefined)	i	2µM	nt	i	2.2µM
COc1cccc(Cn2c(=O)c(-c3ccccc3)nc3cnc(N(C)C)nc32)c1	?	i	nt	?	i
Cc1ccc(S(C)(=O)=NS(=O)(=O)c2cccc3nsnc23)cc1 (centres undefined)	i	i	i	nt	i
NC(c1csc(Nc2ccc(C(F)(F)F)cn2)n1)C1CCCCC1 (centres undefined)	nt	nt	i	nt	nt
COc1ccc(CC(=O)N(C)CC(=O)Nc2ccccc2SC)cc1	i	i	24µM	nt	i
Cc1ccc(S(=O)(=O)N2C[C@H]3C(=O)C[C@@H](c4ccccc4C)N(S(=O)(=O)c4ccc(C)cc4)[C@H]3C[C@H]2c2ccccc2)cc1	nt	nt	i	nt	nt
O=C1CCCC2=C1C(c1ccc(O)cc1)c1c(ccc3ccccc13)N2 (centres undefined)	50µM	i	i	?	i
O=C(c1ccc2c(=O)n3c(nc2c1)CCC3)N1CCN(S(=O)(=O)c2ccccc2Br)CC1	nt	nt	i	nt	nt
Cc1ccc(S(=O)(=O)N2C[C@@H](C)[C@]3(C2)[C@H](O)[C@H](OC(=O)NC2CCCC2)C[C@H]2C(=O)N(c4ccccc4)C(=O)[C@H]23)cc1	nt	nt	i	nt	nt
O=C(NCc1ccccn1)c1cccc(NS(=O)(=O)c2cccc(F)c2)c1	i	i	i	14µM	i
Cc1ccc(-c2cc(C3C4C=CCC(C)C4C(=O)N3Cc3ccccc3)ccc2F)cc1 (centres undefined)	i	i	nt	nt	i
CCCn1c(=S)[nH]c2sc3c(c2c1=O)CCCC3	i	0.891µM	i	nt	0.282µM
Cc1ccc(NC(=O)CSc2nccn(-c3ccc4c(c3)OCCO4)c2=O)cc1	nt	nt	i	nt	nt
COc1ccccc1-n1c(SCC(N)=O)nnc1-c1ccc(S(=O)(=O)N2CCCCC2)cc1	i	i	i	4.47µM	i
Cc1ccc(/C=C/C(=O)OCc2nc(N)nc(Nc3ccccc3C)n2)o1	79µM	i	i	?	i
CC(=O)Nc1ccc(C2NC(=S)N(c3ccccc3C(F)(F)F)C(C)=C2C(=O)N2CCOCC2)cc1 (centres undefined)	i	i	i	?	i
O=C(CNC(=O)OCc1ccccc1)NCC(=O)Oc1ccc([N+](=O)[O-])cc1	nt	nt	12µM	nt	nt
CCCCCCCCCCCCC1CO1 (centres undefined)	nt	i	nt	i	i
Cc1nc2c(-c3ccc(F)cc3)cnn2c(N)c1-c1ccccc1	i	?	i	nt	0.045µM
COc1ccc(F)cc1-c1cc(NC=O)c2ncc(-c3cccc(C(F)(F)F)c3)n2c1	nt	nt	i	nt	nt
CN(C)Cc1ccccc1-c1cc(N(C)C)ncn1	i	i	nt	i	i
COc1cc(C(=O)O/N=C2\C=CC(=O)C=C2C)cc(OC)c1OC	i	3.98µM	?	i	7.08µM
S=C(NCc1ccccc1)NCc1ccccc1	i	i	i	?	?
O=C1NN(c2ccccc2)C(=O)C1=Cc1ccccc1O	nt	nt	27µM	nt	nt
COc1ccc(NS(=O)(=O)c2ccc(SC)cc2)cc1	i	?	i	0.159µM	?
O=C(NCc1ccccn1)c1c(O)c2cccc3c2n(c1=O)CC3	i	?	i	?	2.8µM
